# Bioassay records (PubChem)
# Compounds with a hit are over-represented: about 7.6% of the library has one in this group of screens.
# p53 reactivator: mutant p53 re-activation in reporter cells. AID 504706. 0.063% of 320,000 active. Potency, µM (titrated, usually from 92.2 µM), without a hit: at the top dose activity change, positive = activation, actives largely listed as activators. H1299 p53-A138V BP100-luciferase reporter, luminescence, 24 h; also: potency is read from the fitted curve at half-maximal effect; % of control where 0% means no effect; nearly all actives have a fitted effect of over 45% in size
#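 H1299 (p53-null), stable ts p53-A138V + BP100-Luc; 1000 cells/well, Opti-MEM/10% FBS; cpd 4 pt, 1:5; 24 h, 37 deg C, 5% CO2; detection reagent 10 min RT; luminescence.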
# RORg inh: ROR gamma (mouse) transcription inhibition. 5.4% of 310,000 active. Potency, µM (top dose mostly 53.6 µM), inactives show at the top dose activity change, negative = inhibition, hits mostly inhibitors. AID 2551. Drosophila S2 Gal4-RORgamma UAS-luciferase reporter, 20 h. P51450; also: potency is read from the fitted curve at half-maximal effect; % is scaled to controls: 0 for no effect and ±100 for the full control effect; nearly all actives have a fitted effect of over 60% in size
# Target sequence (P51450 whole entry, looked up, the tested form may be a part): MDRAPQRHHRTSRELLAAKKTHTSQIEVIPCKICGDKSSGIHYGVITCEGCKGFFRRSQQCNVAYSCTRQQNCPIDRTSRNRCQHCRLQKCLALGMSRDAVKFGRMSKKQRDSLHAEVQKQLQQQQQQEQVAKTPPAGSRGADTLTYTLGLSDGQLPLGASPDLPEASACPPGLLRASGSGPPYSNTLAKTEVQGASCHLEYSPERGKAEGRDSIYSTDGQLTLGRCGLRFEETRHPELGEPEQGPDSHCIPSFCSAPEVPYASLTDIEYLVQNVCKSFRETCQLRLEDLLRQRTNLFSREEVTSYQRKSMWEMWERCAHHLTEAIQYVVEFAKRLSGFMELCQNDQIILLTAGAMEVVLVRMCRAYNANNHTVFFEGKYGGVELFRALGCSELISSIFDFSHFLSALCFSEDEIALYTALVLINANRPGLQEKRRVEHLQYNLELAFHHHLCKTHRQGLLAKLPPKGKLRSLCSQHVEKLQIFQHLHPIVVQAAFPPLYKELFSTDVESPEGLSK
#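 Using a luciferase readout, inhibitors were identified by reduced reporter activity in Drosophila cells coexpressing a copper-inducible Gal4–ROR gamma fusion and UAS-driven Photinus luciferase, incubated 20 hr after 700 uM copper sulfate.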
# ELG1 repair inh: blocks ELG1-dependent DNA repair in HEK293T cells; HEK293T ELG1-luciferase reporter, luminescence, 16 h; DNA damage induced by 5-fluorouridine; Potency, µM (top dose mostly 46.1 µM), for inactives: at the top dose activity change, negative = inhibition, actives largely listed as inhibitors; 2.3% of 330,000 active; AID 504467; also: potency is read from the fitted curve at half-maximal effect; % is scaled to controls: 0 for no effect and ±100 for the full control effect; nearly all actives have a fitted effect of over 55% in size
#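 Step one: seed 2,000 cells per well. Step two: pin-transfer compound or DMSO alongside 5-fluorouridine. Step three: incubate 16 hr, 37 °C, 5% CO2. Step four: add ONE-Glo, wait 30 min, read luminescence.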
# BRCA1 expr up: activators of BRCA1 expression. AID 624202. 1.1% of 380,000 active. Potency, µM (top dose mostly 46.1 µM), for the others: top-dose activation, usual class: activators. MCF7-BRCA1-FFLuc reporter, luminescence, 48 h; response scale: scaled: vehicle 0%, 10 µM genistein 100%; also: potency is read from the fitted curve at half-maximal effect; nearly all actives have a fitted effect of over 80% in size
#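 Compounds are tested at multiple concentrations on MCF7 BRCA1-luciferase reporter cells seeded at 2000 per well; after 48 h, a single luminescence end-point is taken and curves fitted to the normalized data.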
# Giardia killer: kills Giardia lamblia. 0.15% of 340,000 active. AID 540267. activity change, % at 7.66 µM, hits read low. Giardia lamblia trophozoite viability; in the data active = activity change below about -80%; inconclusive = between about -30% and that limit;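 also: parasites exposed to compound for two days anaerobically before the ATP read; % is scaled to controls: 0 for no effect and ±100 for the full control effect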
#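 Trophozoites 100 cells/well + cpd; 48 hrs, 37 deg C, anaerobic. ATPLite 1-Step added, 15-30 min RT, luminescence read (ATP-based viability).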
# Gal4-VP16 FLuc: inhibits Gal4-VP16 luciferase reporter, ROR gamma counter-screen. Drosophila S2 Gal4-VP16 UAS-luciferase, luminescence, 20 h. Potency, µM (doses to about 53.6 µM), for inactives: at the highest dose activity, negative = inhibition, hits mostly inhibitors. 3.5% of 310,000 active. AID 2546;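 also: Gal4-VP16 expression switched on by copper sulfate through the metallothionein promoter; potency is read from the fitted curve at half-maximal effect; % is scaled to controls: 0 for no effect and ±100 for the full control effect; nearly all actives have a fitted effect of over 50% in size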
# Starred values were filed as active, the others as inactive; ? = inconclusive; nt = no result shown; [ ] = remark or other dose. Unless noted, calls follow the shape of the dose curve; as a rule, active = well fitted curve in the direction sought with a large enough effect; inconclusive = small, poorly fitted or top-dose-only effect, or another doubt; inactive = no such curve, though single readings can be large; an effect the other way counts as inactive or inconclusive.
SMILES,p53 reactivator,RORg inh,ELG1 repair inh,BRCA1 expr up,Giardia killer,Gal4-VP16 FLuc
Cc1ccc(OCC(O)CN2CCOCC2)cc1 (configuration not stated),7.0%,-4.4%,-10.2%,11.1%,-14.0,5.2%
N#Cc1ccccc1CSc1nc2ncc(Br)cc2[nH]1,?,-8.2%[0.365 µM],23.3%,8.2%,-8.9,nt
O=C(NC(=S)NC(c1ccccc1)c1ccncc1)c1ccccc1 (configuration not stated),-9.6%,11.2µM*,18.4µM*,-26.0%,-14.4,?
CC(C)(C)Cc1nnc(NC(=O)c2ccc3c(c2)OCO3)s1,?,3.4%,?,?,-7.3,9.0%
Cc1nc2ccc(NC(=O)Cc3cccc(F)c3)cc2s1,2.8%,44.6%,?,42.2%,4.7,-7.8%
Cc1ccc(C)c(NC(=S)NC(NC(=O)/C=C/c2ccccc2)C(Cl)(Cl)Cl)c1 (configuration not stated),-22.3%,5.01µM*,0.0%,-76.4%,-0.9,11.2µM*
CCOC(=O)c1ccc(NC(=O)CSc2nnc(CCc3ccc(C)o3)n2-c2ccccc2)cc1,-5.5%,?,-6.7%,-5.1%,-3.8,14.1µM*
Cn1nccc1C(=O)NC1CCCc2c1cnn2-c1ccc(C(C)(C)C)cc1 (configuration not stated),1.4%,?,2.0%,-51.1%,10.6,2.51µM*
O=C(Nc1ccncc1)Nc1ccc(F)cc1F,23.4%,0.0%[0.365 µM],17.0%,37.8%,0.1,nt
CC1=C(C(=O)OCc2ccc3c(c2)OCO3)C(c2ccccc2)NC(=O)N1 (configuration not stated),1.3%,-1.1%,2.06µM*,-63.2%,4.0,0.6%
O=C(c1cc(-c2ccc(O)cc2)on1)N1CCc2ccccc2C1,15.2%,-18.1%,?,74.4%,14.2,?
CN(C)S(=O)(=O)c1cccc(NC(=O)c2ccc(COc3ccccc3)cc2)c1,12.9%,-44.2%,11.6µM*,-0.4%,7.6,6.31µM*
Cc1ccc(C)c(N2CCN(C(=O)c3ccc(CS(=O)(=O)c4ccccc4C)o3)CC2)c1,-21.0%,-16.0%,25.9µM*,-71.5%,-5.1,3.5%
O=C(N/N=C/c1ccccn1)c1ccc([N+](=O)[O-])cc1Cl,16.7%,11.2µM*,?,20.0%,4.2,?
Cc1c(Nc2nc3ccccc3n3cnnc23)cccc1[N+](=O)[O-],-2.2%,-5.0%,21.4%,-11.2%,?,-7.8%
Cc1n[nH]c(=S)n1/N=C/c1ccc(-c2ccc(Cl)cc2)o1,nt,nt,nt,-22.7%,1.1,nt
O=C(Nc1ccc2nsnc2c1)c1cccs1,8.6%,25.1%,?,-8.6%,-1.9,-0.1%
O=C(N/N=C\c1ccc(Sc2ccccn2)o1)c1cccc(Br)c1,4.6%,8.91µM*,-14.4%,-29.5%,21.3,?
O=C(N/N=C/c1ccncc1)c1cc(C2CC2)nc2ccccc12,-0.6%,3.0%,13.3%,-26.1%,26.3,-8.7%
Nn1c(CSc2ccccn2)nc2ccccc2c1=O,?,43.6%,?,10µM*,4.6,13.7%
COCc1nnc(NC(=O)c2ccc(S(=O)(=O)N(C)C3CCCCC3)cc2)o1,25.5%,1.58µM*,-13.7%,-41.1%,-2.6,4.47µM*
O=C1c2ccccc2C(=O)C1c1ccc2ccccc2n1,?,?,?,-11.3%,?,3.98µM*
O=C(N/N=C/c1cccs1)c1cc(C2CC2)nc2ccccc12,5.3%,10µM*,-7.2%,-71.4%,-6.5,17.8µM*
COc1ccc2nc(NC(=O)c3ccccc3[N+](=O)[O-])sc2c1,nt,0.1%,22.1%,77.9%,4.3,-18.4%
O=C(c1ccc(NS(=O)(=O)c2ccc3c(c2)OCCO3)cc1)N1CCCCC1,-6.9%,?,23.1µM*,-31.9%,-12.3,-27.4%
SMILES,p53 reactivator,RORg inh,ELG1 repair inh,BRCA1 expr up,Giardia killer,Gal4-VP16 FLuc
O=C(NCc1ccc(F)cc1)c1ccc2c(c1)N(Cc1c(F)cccc1Cl)C(=O)CS2,nt,nt,nt,-2.4%,nt,nt
Cc1nc([N+](=O)[O-])c(Br)n1CC(=O)c1ccc(Br)cc1,-8.4%,11.2µM*,-0.3%,-71.2%,-3.5,?
Cc1ccc(Nc2nc(COC(=O)C3CC3)cs2)cc1,0.7%,-16.2%,?,10µM*,4.2,-11.4%[10 µM]
CC(C)(C)c1cc[n+](C2=C([O-])c3ccccc3C(=O)/C2=N\S(=O)(=O)c2cccs2)cc1,-13.5%,11.2µM*,2.91µM*,-92.2%,14.8,8.91µM*
O=S(=O)(NCCc1ccccn1)c1ccc(OC(F)(F)F)cc1,-1.4%,34.1%,-4.1%,-14.0%,-4.1,7.1%
CC(=O)NC1CCC(=O)C=C1c1ccccc1 (configuration not stated),nt,nt,nt,1.2%,-16.6,nt
COC(=O)c1scc(S(=O)(=O)C(C)C)c1N/N=C(\C#N)C(=O)c1ccc(Cl)cc1,0.6%,-29.7%,13µM*,-58.5%,11.3,?
COc1ccc(-n2c(CCc3ccccc3)n[nH]c2=S)cc1,6.3%,5.01µM*,9.0%,-2.9%,-18.7,-24.1%
Cc1ccc(C(C(=O)NCc2ccc(F)cc2)N(Cc2ccco2)C(=O)c2snc(C(N)=O)c2N)o1 (configuration not stated),-3.1%,14.0%,20.6µM*,-50.6%,-15.0,-2.9%
CC(C)n1c(SCC(=O)N2CCCCC2)nc2c1c(=O)n(C)c(=O)n2C,-3.5%,3.1%,-1.8%,3.7%,-13.7,-16.8%
Cc1onc(-c2ccccc2)c1C(=O)OCC(=O)Nc1ccc(Cl)cc1,9.4%,nt,?,-29.9%,-1.7,nt
c1csc(-c2nc3ccccc3s2)c1,24.8%,?,?,7.94µM*,17.2,-9.9%
CCCCn1c(SCC(=O)c2ccccc2)nc2c1c(=O)[nH]c(=O)n2C,14.6%,13.8%,-24.2%,-24.9%,-13.6,-1.4%
CO/N=C(\C)CCN1CCc2nc(-c3ccccc3)c(-c3ccccc3)cc2C1,nt,-23.4%[10 µM],nt,nt,nt,5.5%[10 µM]
CC1CN(C(=O)c2ccc(Cl)c(S(=O)(=O)NCc3ccco3)c2)CC(C)O1 (configuration not stated),3.0%,nt,0.7%,3.5%,25.9,nt
COc1nc(-c2ccccc2)ccc1-c1noc(-c2ccccc2)n1,?,18.4%,?,6.31µM*,-0.2,0.8%
COc1ccc(/C=C(\C#N)C(=O)NCc2ccccc2)cc1,12.9%,?,-2.3%,-8.3%,-16.4,-26.3%
Cc1cc(C)c(S(=O)(=O)NCCc2ccncc2)c(C)c1,-2.7%,-14.0%,-9.4%,-31.7%,20.9,-4.2%
CCCC[C@@H]1CNC(=S)N1CCC12CC3CC(CC(C3)C1)C2,-0.9%,0.562µM*,1.4%,3.9%,20.9,3.16µM*
CCCC[C@@H]1CNC(=S)N1CCc1cccc2ccccc12,-12.4%,1.58µM*,-14.7%,0.0%,-11.5,4.47µM*
